A selection: hits, their analogues and other compounds. The true share with any hit is near 4.7%.
GDH-TPI counter-1: GDH-TPI coupling enzyme inhibitors, primary screen, artefact control for M. tuberculosis FBA inhibitor project, biochemical, absorbance, full deck | GDH-TPI coupled enzyme counterscreen, NADH absorbance | inhibition, % at 4.8 µM | actives 1.2% (n = 360,000); in the data active = inhibition above about 30%;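 also: 0% = DMSO wells and 100% = wells lacking the enzyme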
SARS 3CLpro inh: SARS-CoV 3CLpro protease inhibitors, primary screen, biochemical, quenched FRET | recombinant SARS-CoV 3CLpro, quenched FRET peptide cleavage | actives 0.14% (n = 290,000) | inhibition, % at 6 µM | AID 1706, 2009 | Replicase polyprotein 1ab (Severe acute respiratory syndrome coronavirus), P0C6X7; in the data active = inhibition above about 12%
FBA Mtb inh: Mtb FBA enzyme inhibitors, primary screen, biochemical, fluorescence, strain H37Rv. purified M. tuberculosis FBA, fluorescence read-out. inhibition, % at 1 µM. actives 2.3% (n = 360,000);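 also: 0% = vehicle and 100% = reference inhibitor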
Target sequence (P9WQA3 whole entry, looked up): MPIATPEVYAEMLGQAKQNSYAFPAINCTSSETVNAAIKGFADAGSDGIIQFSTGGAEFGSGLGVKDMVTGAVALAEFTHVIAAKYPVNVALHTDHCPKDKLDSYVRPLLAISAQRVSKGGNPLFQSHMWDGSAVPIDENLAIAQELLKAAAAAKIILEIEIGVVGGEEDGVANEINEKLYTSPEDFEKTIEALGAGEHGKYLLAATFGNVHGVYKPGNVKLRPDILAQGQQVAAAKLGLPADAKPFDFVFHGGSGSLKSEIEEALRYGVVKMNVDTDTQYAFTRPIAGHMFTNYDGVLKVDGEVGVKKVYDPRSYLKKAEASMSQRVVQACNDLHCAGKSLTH
DUSP3 inh: VHR1 phosphatase inhibitors, primary screen, biochemical, absorbance, uHTS. actives 0.52% (n = 290,000). inhibition, % at 13.3 µM. recombinant VHR phosphatase, pNPP absorbance; in the data active = inhibition above about 50%
Target sequence (P51452 whole entry, looked up): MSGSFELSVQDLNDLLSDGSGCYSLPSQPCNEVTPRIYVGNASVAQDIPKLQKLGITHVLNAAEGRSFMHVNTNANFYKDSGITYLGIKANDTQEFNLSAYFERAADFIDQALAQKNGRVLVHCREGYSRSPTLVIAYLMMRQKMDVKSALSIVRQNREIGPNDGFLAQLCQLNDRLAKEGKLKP
CCHF vOTU inh: CCHFV vOTU protease inhibitors, primary screen, biochemical, Pep-AMC substrate, fluorescence; Crimean-Congo hemorrhagic fever virus L polyprotein viral ovarian tumor (vOTU) protease …; inhibition, % at 11.5 µM; actives 0.55% (n = 370,000); AID 651958, 2012; in the data active = inhibition above about 30%; also: 0% = vehicle wells with enzyme and 100% = no enzyme wells
RecA splice inh: Mtb RecA intein splicing inhibitors, primary screen, biochemical, fluorescence, HTS | Protein RecA (Mycobacterium tuberculosis (strain ATCC 25618 / H37Rv)), P9WHJ3 | cell-free RecA intein splicing | inhibition, % (no concentration beside the values) | actives 0.75% (n = 290,000) | AID 2221, 2009; in the data active = inhibition above about 30%;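 also: 0% = vehicle wells and 100% = reference inhibitor control wells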
Mtb FBA inh conf: M. tuberculosis aldolase blockers, biochemical, fluorescence, strain H37Rv, confirmation; shares compounds with FBA Mtb inh; purified M. tuberculosis FBA, fluorescence read-out; inhibition, % at 1 µM; actives 78% (n = 5,600);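 also: 0% = vehicle wells and 100% = reference inhibitor wells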
GDH-TPI counter-2: GDH-TPI coupling enzyme inhibitors, artefact control for M. tuberculosis FBA inhibitor project, biochemical, fluorescence, high throughput; shares compounds with FBA Mtb inh; GDH-TPI coupled enzyme counterscreen; inhibition, % at 1 µM; actives 81% (n = 5,600); in the data active = inhibition above about 10%
Numbers without * were called inactive; . = no result shown; + = active, no number. Rule as the data show it, unless noted: active = inhibition above about 27%; inactive = the rest.

SMILES	GDH-TPI counter-1	SARS 3CLpro inh	FBA Mtb inh	DUSP3 inh	CCHF vOTU inh	RecA splice inh	Mtb FBA inh conf	GDH-TPI counter-2
COc1ccc(C(=O)Nc2nnc(Cc3ccc(OC)c(OC)c3)s2)cc1	-1.5	1.9	1.1	1.3	7.1	-5.6	.	.
Cc1c(O)c(CN2CCCC2)cc2c1oc(=O)c1ccccc12	8.4	-0.1	1.2	18.9	-1.2	-2.3	.	.
Cc1ccc(NC(=O)COc2cccc(-n3cnnn3)c2)cc1[N+](=O)[O-]	-2.3	-4.7	0.1	70.8	11.2	-0.4	.	.
CCOc1ccccc1NC(=O)CCC(=O)Nc1ccc2nc(N3CCN(C)CC3)cc(C)c2c1	7.5	-3.2	30.9*	11.3	-12.1	-1.6	130.4*	121.7*
Cc1cc(OCC(=O)NCc2ccccn2)c2c(C)cc(=O)oc2c1	3.0	0.1	79.4*	16.6	-23.9	-0.3	102.5*	72.2*
Cc1ccsc1C(=O)NC1CCCN(Cc2ccc(Cl)cc2)C1 (configuration not stated)	-1.7	-5.2	4.4	-4.0	2.0	2.1	.	.
CCCCCCSc1cc(-c2nc3ccc(C)cn3c2NCCCC)ccc1OC	17.6	.	27.7*	.	0.7	.	139.3*	107.3*
CN(C(=O)c1cccs1)c1ccccc1C(=O)O	8.4	2.1	27.0*	17.5	-11.0	-2.2	3.8	3.4
CCc1cc2c(=O)c(-c3cnn(-c4ccccc4)c3)c(C)oc2c(CN2CCCCC2)c1O	21.5	-2.9	41.2*	45.2	-6.8	-0.8	+	+
CSc1nc(N)c2c3c(sc2n1)CN(C)CC3	20.6	1.8	39.1*	14.1	-18.4	-3.9	47.5*	33.6*
Cc1cc(=O)oc2c(C)c(OC3CCCCC3=O)ccc12 (configuration not stated)	20.7	-2.9	39.2*	1.9	-11.1	-0.6	+	192.3*
C[C@@H]1[C@H](O)C[C@@]23COC(=O)C2=CCCC3[C@@]1(C)CCC1COC(=O)C1 (some centres not stated)	8.3	.	13.7	.	-8.5	.	.	.
CCCN1C(=O)c2ccccc2NC1c1ccc(OC)cc1O (configuration not stated)	6.0	5.1	58.2*	7.1	-51.9	-1.5	1.9	-7.7
CSCc1ccc(C(=O)NC2CC(C)(C)Cc3c2cnn3-c2ccc(F)cc2)o1 (configuration not stated)	-0.4	-0.1	-2.4	2.8	19.4	10.0	.	.
CCOC(=O)C1=C(CSc2nc(-c3ccccc3)ccc2C#N)OC(N)=C(C#N)C1c1ccc(OC)cc1 (configuration not stated)	14.6	0.9	74.4*	37.9	19.3	-14.4	111.6*	92.6*
COc1ccc(-c2cc(C(=O)O)c3c(C)nn(-c4ccccn4)c3n2)cc1	.	-2.3	.	3.8	-67.8	-5.0	.	.
CC(=O)N=c1c(C#N)cc2c(=O)n3ccccc3nc2n1Cc1ccccc1	-6.6	4.8	28.0*	-10.0	-25.6	-57.3	122.3*	107.8*
CC(C)CC(=O)Nc1cccc(-c2nc3ncccc3o2)c1	-3.7	-3.6	31.6*	6.1	-17.2	-0.3	0.1	-3.2
CCCCN(C)C(=O)CCC(=O)Nc1ccc2nc(N3CCN(C)CC3)cc(C)c2c1	24.7	5.0	28.4*	17.7	-24.6	-0.3	61.1*	56.9*
CC(C)CCOCC(=O)Oc1ccccc1C(=O)O	-3.2	0.2	33.5*	8.1	-3.2	-0.6	-4.5	-4.1
COC(=O)C1=C(C)OC(N)=C(C#N)C1c1c(C)nn(-c2ccccc2)c1Cl (configuration not stated)	10.1	-0.4	-2.3	-2.0	-9.9	5.1	.	.
CC(=O)c1cc(F)c(N2CCN(C(=O)C(C)(C)C)CC2)cc1C	5.0	-2.9	1.0	-10.8	23.9	-2.0	.	.
CCCc1[nH]nc2c1C(Cc1ccccc1)C(C#N)=C(N)O2 (configuration not stated)	15.1	-8.9	1.4	10.0	-2.5	28.2	.	.
COC(=O)C1=CN(Cc2cccs2)C=C(C(=O)OC)C1c1ccc(OC)cc1OC	-4.2	4.9	85.2*	5.6	-99.5	-182.2	89.5*	93.1*
COc1ccc(Nc2nc(-c3sc(C)nc3C)cs2)cc1	2.8	-3.3	0.7	8.8	-2.7	8.9	.	.
SMILES	GDH-TPI counter-1	SARS 3CLpro inh	FBA Mtb inh	DUSP3 inh	CCHF vOTU inh	RecA splice inh	Mtb FBA inh conf	GDH-TPI counter-2
CC1=C(C(=O)OCCOC(C)C)C(c2cccnc2)C2=C(CCCC2=O)N1 (configuration not stated)	3.7	-1.4	31.4*	7.6	-27.2	.	+	+
CCCn1c(=O)[nH]c(=O)c2c(C(=O)OCC)cc(-c3cccs3)nc21	8.8	0.8	88.8*	22.2	-161.3	-3.0	100.1*	86.9*
Cc1ccc(OCCN(C)C(=O)C2CCC(=O)N(CCCN3CCOCC3)C2)cc1 (configuration not stated)	2.1	-0.2	0.8	18.7	13.6	0.3	.	.
COC(=O)Nc1ccc(SCC(=O)c2cccc([N+](=O)[O-])c2)cc1	3.5	4.0	0.6	-2.2	12.3	4.0	.	.
N#Cc1cc2c(nc1SCC(=O)O)CCCCC2	6.5	3.8	-0.6	-14.6	0.1	0.2	.	.
C/C=C(/C)C(=O)O[C@@H]1[C@H](OC(C)=O)c2c(ccc3ccc(=O)oc23)OC1(C)C	31.8*	-1.9	31.6*	12.4	2.0	1.5	114.8*	87.5*
CCN(CC)c1ccc(C2C(C(=O)OCCOC(C)C)=C(C)NC3=C2C(=O)CCC3)cc1 (configuration not stated)	11.2	2.6	0.9	15.3	-2.7	-31.7	.	.
O=S(=O)(Nc1ncccn1)c1ccc(F)cc1	5.1	-5.3	-1.2	17.6	-14.2	1.0	.	.
Cc1ccc(S(=O)(=O)N2CCN(S(=O)(=O)c3ccccc3Br)C2=O)cc1	-1.8	.	6.8	.	0.8	.	.	.
CCc1ccc(CNC(=O)C2CCN(S(=O)(=O)N3CCCCC3)CC2)cc1	12.0	.	1.4	.	26.4	.	.	.
COc1ccc(COCC(O)CN2CCC(CN3C(=O)c4cccc5cccc(c45)C3=O)CC2)cc1OC (configuration not stated)	14.4	-1.1	30.4*	-11.3	-0.2	0.4	-1.0	-2.3
COc1ccc(Cl)cc1NS(=O)(=O)c1cccc(C(=O)NC2CC2)c1	-0.5	.	-1.9	.	0.1	.	.	.
CCN(CC)C(=O)c1ccc2nc(-c3ccccc3)c(-c3ccccc3)nc2c1	12.0	2.5	48.4*	12.7	-38.0	-0.4	49.4*	40.4*
CCOC(=O)C1CCN(S(=O)(=O)c2ccc3c4c(cccc24)C(=O)N3)CC1	4.1	5.5	40.9*	12.8	.	-60.3	+	+

Source: PubChem (several laboratories)
